G9a inh: qHTS Assay for Inhibitors of Histone Lysine Methyltransferase G9a | 350,000 compounds, 8.8% hits | G9a H3K9 monomethylation, AlphaScreen, 2 h | Potency, µM (highest dose often 102 µM), for the others: top-dose activity, negative = inhibition, most hits filed as inhibitors | Histone-lysine N-methyltransferase EHMT2 (Homo sapiens), Q96KQ7; note: % is set by controls: 0 for no effect and ±100 for the full control effect; nearly all actives have a fitted effect of over 75% in size
Target sequence (Q96KQ7 913-1193 limits assumed): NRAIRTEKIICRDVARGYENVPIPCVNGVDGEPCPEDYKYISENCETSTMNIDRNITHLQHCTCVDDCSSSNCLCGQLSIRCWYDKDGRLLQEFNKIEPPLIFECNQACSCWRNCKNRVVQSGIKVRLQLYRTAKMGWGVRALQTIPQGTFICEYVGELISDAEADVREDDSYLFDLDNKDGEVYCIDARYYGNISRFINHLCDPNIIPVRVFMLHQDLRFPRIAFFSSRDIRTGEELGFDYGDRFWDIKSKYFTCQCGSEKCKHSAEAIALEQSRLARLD
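G9a (20 nM) preincubated 15 min RT with compounds, then 500 nM biotinylated H3K9 peptide and 20 uM SAM added; 2 h RT reaction. Monomethyl-H3K9 product detected by AlphaScreen with anti-H3K9me1 antibody, streptavidin donor and anti-rabbit IgG acceptor beads.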
HP1b binding inh: HTS for Inhibitors of HP1-beta Chromodomain Interactions with Methylated Histone Tails. Potency, µM (titrated, usually from 114 µM), without a hit: at the highest dose activity change, negative = inhibition, most hits filed as inhibitors. 390,000 compounds, 0.56% hits. AlphaScreen HP1-beta / biotin-H3K9me3 peptide binding. AID 540317, 2011. Chromobox protein homolog 1 (Homo sapiens), P83916; note: nearly all actives have a fitted effect of over 70% in size
Target sequence (P83916 whole entry, looked up): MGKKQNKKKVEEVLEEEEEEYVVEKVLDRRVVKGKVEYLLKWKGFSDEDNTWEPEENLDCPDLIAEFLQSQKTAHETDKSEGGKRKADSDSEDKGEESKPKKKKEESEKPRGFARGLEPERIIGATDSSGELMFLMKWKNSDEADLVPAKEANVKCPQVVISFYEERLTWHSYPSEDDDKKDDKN
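HP1-beta protein (50 nM final) preincubated 30 min at room temperature with biotinylated H3(1-18)K9me3 peptide (50 nM) in PBS pH 7.4, 0.01% Tween-20, then compound added for 30 min. AlphaScreen streptavidin donor/nickel chelate acceptor beads (10 ug/mL final), 30 min dark, luminescence read.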
JMJD2A Tudor: qHTS Assay for Inhibitors of JMJD2A-Tudor Domain; Lysine-specific demethylase 4A (Homo sapiens), O75164; Potency, µM (highest dose often 114 µM), inactives show top-dose activity change, negative = inhibition, usual class: inhibitors; AlphaScreen JMJD2A-Tudor / H3K4me3 peptide binding; 390,000 compounds, 4.4% hits; note: % is set by controls: 0 for no effect and ±100 for the full control effect; nearly all actives have a fitted effect of over 50% in size
Sfp inh: qHTS Assay for Inhibitors of Bacillus subtilis Sfp phosphopantetheinyl transferase (PPTase); 4'-phosphopantetheinyl transferase ffp (Bacillus subtilis), Q9F4F7; Biochemical Sfp PPTase activity, qHTS; Potency, µM, without a hit: largest response in the series, negative = inhibition, most hits filed as inhibitors; 310,000 compounds, 3.5% hits; AID 1490, 2009;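 note: the enzyme is Sfp with the accession as filed and its product quenches rhodamine fluorescence; 0% = enzyme reaction without inhibitor and -100% = no enzyme wells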
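Reaction rates are the 30-min fluorescence difference (ex 525, em 598 nm) in wells containing 15 nM Sfp, 5 uM rhodamine-CoA and 12.5 uM BHQ-2-YbbR at pH 7.6 with 10 mM MgCl2.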
BAZ2B inh: qHTS Assay for Inhibitors of BAZ2B | AID 504333, 2011 | 360,000 compounds, 4.4% hits | Bromodomain adjacent to zinc finger domain protein 2B (Homo sapiens), Q9UIF8 | AlphaScreen BAZ2B-H3K14Ac peptide displacement | Potency, µM (top dose mostly 114 µM), inactives show top-dose activity change, negative = inhibition, most hits filed as inhibitors; note: % is set by controls: 0 for no effect and ±100 for the full control effect; nearly all actives have a fitted effect of over 60% in size
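BAZ2B 50 nM plus b-H3(5-23)K14Ac 50 nM, PBS pH 7.4/0.01% Tween-20, 30 min RT; compound added (max 110 uM), 30 min RT; streptavidin donor/Ni-chelate acceptor beads 10 ug/mL final, 20 min dark; AlphaScreen read.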
PLK1 PBD inh: qHTS for Inhibitors of PLK1-PDB (polo-like kinase 1 - polo-box domain): Primary Screen | 360,000 compounds, 2.8% hits | AID 720504, 2013 | Potency, µM, without a hit: max response, negative = inhibition, usual class: inhibitors | Plk1 PBD binding of FITC phosphopeptide, fluorescence polarization; note: series mostly up to about 57 µM; % is set by controls: 0 for no effect and ±100 for the full control effect; nearly all actives have a fitted effect of over 65% in size
An asterisk follows results filed as active; ? = inconclusive; / = no result shown; [ ] = dose if it differs, or a comment. The list is not random: actives were taken first. Their share in the collection is about 12%. Calls come from the whole dose curve; as a rule, active = well fitted curve in the direction sought with a large enough effect; inconclusive = small, poorly fitted or top-dose-only effect, or another doubt; inactive = no such curve, though single readings can be large; an effect the other way counts as inactive or inconclusive. Potency is the fitted concentration of half-maximal effect.

SMILES	G9a inh	HP1b binding inh	JMJD2A Tudor	Sfp inh	BAZ2B inh	PLK1 PBD inh
COc1ccc(C(=O)NC(=S)N(Cc2ccccc2)Cc2ccccc2)cc1	59%[12.7 µM]	?	56µM*	5%	8.9µM*	-11%
O=C(CN1C2CCC1CC(NC(=O)NC1CCCCC1)C2)NC1CC1 (centres undefined)	71µM*	20%	-19%	10%	9%	-6%
CC1CCC/C(=N\Nc2ccc(Cl)c(C(=O)O)c2)C1 (centres undefined)	7.9µM*	5%	79µM*	-1%	-37%	-25%
CCCNCC(=O)Nc1cccc(S(=O)(=O)NC2=NCCCCC2)c1	/	?	1µM*	/	/	0%
COC(=O)C1=C(C)N=c2s/c(=C/c3ccoc3)c(=O)n2C1c1ccccc1 (centres undefined)	?	?	?	79µM*	?	-2%
Cc1ccc(C)c(Nc2nc3nonc3nc2Nc2cccc(C)c2C)c1	-49%[59 µM]	19%	?	/	?	/
CCc1ccc2oc(-c3ccc(OC)cc3)cc(=Nc3cccc(C(=O)O)c3)c2c1	?	-23%	14µM*	?	-38%	27µM*
COc1cccc(-n2c(SCC(=O)Nc3nnc(C)s3)nc3c([nH]c4ccccc43)c2=O)c1	3%[59 µM]	26%[57 µM]	50µM*	/	2%	/
OCCNc1ncnc2c1ncn2[C@H]1CN(Cc2ccc(Cl)cc2)C[C@@H](CO)O1	/	/	/	/	/	0%
Cc1cccc(NC(=O)C2C3C=CC(O3)C2C(=O)O)c1 (centres undefined)	28µM*	/	/	3%	4%	/
Cc1cc(C)cc(-n2c(C)cc(/C=N/NC(=O)CSc3ncccn3)c2C)c1	79µM*	?	79µM*	-25%	?	-8%
Cc1cc(/C=C2\SC(=S)NC2=O)c(C)n1C1CC1	?	-13%	45µM*	-29%	45µM*	-4%
O=C1Cc2ccccc2C(=O)N1c1ccccc1	14%[59 µM]	0%	-7%	9%	-2%	1%
CC(C)(C)c1ccc(OCC(=O)NCCN2CCOCC2)cc1	?	11%	-5%	-20%	-3%	-20%
Cc1noc(C)c1-c1cc(Nc2ccccc2)ncn1	23%[0.501 µM]	/	/	14%	/	/
Fc1ccc(-c2ccc(CNCCSc3nnnn3-c3ccccc3)o2)cc1	13µM*	-15%	?	/	35µM*	/
Cc1cccc(-n2[nH]c3c4c(ccc3c2=O)C(=O)c2ccccc2C4=O)c1	14µM*	-21%	-28%	10%	?	-2%
CCOC(=O)c1cc(-c2ccc(F)cc2)n(CCC(=O)NCCc2ccc(C)cc2)c1C	?	-4%	?	/	-26%	/
O=c1cnnc(Nc2ccc(Nc3ccccc3)cc2)[nH]1	40µM*	-8%	?	15%	-36%	-9%
Nc1nnc(SC2CC(=O)N(c3ccccc3)C2=O)s1 (centres undefined)	8.9µM*	?	45µM*	79µM*	7%	30µM*
CCOc1ccc(Br)cc1C1C(C(=O)OC)=C(C)NC2=C1C(=O)c1ccccc12 (centres undefined)	?	?	25µM*	/	22µM*	/
O=C(COc1ccc2ccccc2c1)NC1CC(=O)N(c2cccc(F)c2)C1 (centres undefined)	5%[59 µM]	48%	-6%	/	-4%	/
